Data on 22 compounds can be found in PubChem BioAssay (NCATS).

Inconclusive results are not listed. Where a call stands in place of a potency, no number is given. The source made the active and inactive calls. Calls follow the shape of the dose curve; as a rule, active = well fitted curve in the direction sought with a large enough effect; inconclusive = small, poorly fitted or top-dose-only effect, or another doubt; inactive = no such curve, though single readings can be large; an effect the other way counts as inactive or inconclusive.

One assay deals with Zika virus NS2B-NS3 protease (linked construct). Nature of the assay: 384 well plate NINDS Rhodamine confirmatory qHTS for Zika virus inhibitors (AID 1347164). Also: nearly all actives have a fitted effect of over 65% in size. Also: potency is read from the fitted curve at half-maximal effect. As to conditions: rhodamine-110 peptide substrate fluorescence; series mostly up to 1 mM. An outline of the steps:
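Cleavage of Ac-LKRR-Rhodamine 110 (10 microM final) by linked protease (final 5, 30 or 60 nM) was followed as fluorescence at 485/538 nm after 25 min, room temperature, dark. Compounds preincubated ~15 min.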
`O=C(O)Cc1cccc(OCCCN(Cc2cccc(C(F)(F)F)c2Cl)CC(c2ccccc2)c2ccccc2)c1`: the Potency is 28.2 µM (active).
Turning to `O=C(Nc1ccccc1)Nc1ccc(-c2ccc(C(=O)[C@H]3CCC[C@H]3C(=O)O)cc2)cc1`, the Potency is 14.1 µM (active).
In the case of `CN(C)CC[C@H](CSc1ccccc1)Nc1ccc(S(=O)(=O)NC(=O)c2ccc(N3CCN(Cc4ccccc4-c4ccc(Cl)cc4)CC3)cc2)cc1[N+](=O)[O-]`, the Potency is 0.708 µM (active).
For the compound `N#CC1(c2cccc(C(=O)Nc3cc(Oc4ccc5nc(NC(=O)C6CC6)sc5n4)ccc3F)c2Cl)CC1`, the Potency was 50.1 µM (active).
With `N#CC(c1ccc(Cl)cc1)c1c(Cl)cc(-n2ncc(=O)[nH]c2=O)cc1Cl` (centres undefined), the Potency was 35.5 µM (active).
On the same count and under the same terms, under `COc1cc(Nc2nc3ccccc3nc2NS(=O)(=O)c2ccc(NC(=O)c3ccc(C)c(OC)c3)cc2)cc(OC)c1` stands 8.91 µM (active); under `O=S(=O)(O)c1ccc2cc(N=Nc3cc(S(=O)(=O)O)c4cccnc4c3O)ccc2c1`, 0.562 µM (active).
Turning to `O=c1cc(-c2ccc(O)c(O)c2)oc2cc(O)cc(O)c12`, the Potency entry is “inactive”.

System in the next assay: not listed separately
Nature of the assay: Vero cells viability qHTS for Zika virus inhibitors (AID 1347167). As to conditions: cytotoxicity counter-screen (Zika); series mostly up to 45.9 µM. The gist of the method: (§1)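 qHTS titration; 24-48 h compound exposure, 37 degrees C/5% CO2; DMEM, 4% FBS; CellTiter Glo ATP luminescence.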
For orientation: qHTS replaces the single test concentration by a dilution series.
For `COc1ccc(-c2ccc3ncc4c(c3c2)n(-c2ccc(N3CCNCC3)c(C(F)(F)F)c2)c(=O)n4C)cn1`, the activity change, negative = cytotoxicity is -1.62% [at 4.93 µM] (inactive).
In the case of `Fc1ccc(C(c2ccc(F)cc2)N2CCN(CC=Cc3ccccc3)CC2)cc1`, the compound was classed as inactive.
With `CCCCOCCOc1nc(-c2ccc(C(=O)O)c(F)c2)sc1C`, the compound was classed as inactive.
On the same count and under the same terms, under `O=C1Nc2ccc(I)cc2C1=Cc1cc(Br)c(O)c(Br)c1` stands “inactive”.
With `CCOC(=O)[C@H](CCc1ccccc1)N[C@@H](C)C(=O)N1CCCC1C(=O)O` (some centres undefined), the call was inactive.
As to `O=C(Nc1ccccc1)Nc1ccc(-c2ccc(C(=O)[C@H]3CCC[C@H]3C(=O)O)cc2)cc1`, the compound was called inactive.
Take `O=C(Nc1cccc2c(=O)cc(-c3nn[nH]n3)oc12)c1ccc(OCCCCc2ccccc2)cc1`: the compound was classed as inactive.
Consider `c1cc(OCCN2CCCCC2)cc(-c2n[nH]c3ccc(-c4ncn[nH]4)cc23)c1`, for which the compound was classed as inactive.
Turning to `C[C@H]1COC2=C1C(=O)C(=O)c1c2ccc2c1CCCC2(C)C`, the outcome was inactive.
Turning to `OC(c1cc(C(F)(F)F)nc2c(C(F)(F)F)cccc12)C1CCCCN1` (centres undefined), the result was inactive.
Take `N#CC1(c2cccc(C(=O)Nc3cc(Oc4ccc5nc(NC(=O)C6CC6)sc5n4)ccc3F)c2Cl)CC1`: the compound was classed as inactive.
Still for that read-out and setting: as for `CCCCC[C@H](O)C=C[C@H]1[C@H](O)CC(=O)[C@H]1CCCCCCC(=O)O`, the entry is “inactive”; as for `CC[C@H](C)n1cc(C)c2c(C(=O)NCc3c(C)cc(C)[nH]c3=O)cc(-c3ccc(N4CCNCC4)nc3)cc21`, “inactive”; as for `N#CC(c1ccc(Cl)cc1)c1c(Cl)cc(-n2ncc(=O)[nH]c2=O)cc1Cl` (centres undefined), “inactive”.
For `COc1cc(Nc2nc3ccccc3nc2NS(=O)(=O)c2ccc(NC(=O)c3ccc(C)c(OC)c3)cc2)cc(OC)c1`, the outcome was inactive.
On the same count and under the same terms, as for `COc1cc(Cl)cn2c(-c3cccc(NC4CNC4)n3)cnc12`, the entry is “inactive”; as for `Cc1nc(C(=O)NCC(=O)O)c(O)c2ccc(Oc3ccccc3)cc12`, “inactive”.
With `O=S(=O)(O)c1ccc2cc(N=Nc3cc(S(=O)(=O)O)c4cccnc4c3O)ccc2c1`, the compound was called inactive.

System in a further assay: not listed separately
Nature of the assay: HepG2 cells viability qHTS for Zika virus inhibitors (AID 1347168). As to conditions: Zika counter-screen; series mostly up to 45.9 µM. The gist of the method:
as §1
Regarding `COc1ccc(-c2ccc3ncc4c(c3c2)n(-c2ccc(N3CCNCC3)c(C(F)(F)F)c2)c(=O)n4C)cn1`, the activity change, negative = cytotoxicity is -5.65% [at 4.93 µM] (inactive).
For `CCCCOCCOc1nc(-c2ccc(C(=O)O)c(F)c2)sc1C`, the compound was called inactive.
In the case of `O=C1Nc2ccc(I)cc2C1=Cc1cc(Br)c(O)c(Br)c1`, the result was inactive.
With `O=C(O)Cc1cccc(OCCCN(Cc2cccc(C(F)(F)F)c2Cl)CC(c2ccccc2)c2ccccc2)c1`, the compound was called inactive.
Still for that read-out and setting: as for `CCOC(=O)[C@H](CCc1ccccc1)N[C@@H](C)C(=O)N1CCCC1C(=O)O` (some centres undefined), the entry is “inactive”; as for `O=C(Nc1ccccc1)Nc1ccc(-c2ccc(C(=O)[C@H]3CCC[C@H]3C(=O)O)cc2)cc1`, “inactive”.
As to `O=C(Nc1cccc2c(=O)cc(-c3nn[nH]n3)oc12)c1ccc(OCCCCc2ccccc2)cc1`, the compound was classed as inactive.
`c1cc(OCCN2CCCCC2)cc(-c2n[nH]c3ccc(-c4ncn[nH]4)cc23)c1`: the compound was called inactive.
In the case of `C[C@H]1COC2=C1C(=O)C(=O)c1c2ccc2c1CCCC2(C)C`, the result was inactive.
For `N#CC1(c2cccc(C(=O)Nc3cc(Oc4ccc5nc(NC(=O)C6CC6)sc5n4)ccc3F)c2Cl)CC1`, the call was inactive.
In the case of `CCCCC[C@H](O)C=C[C@H]1[C@H](O)CC(=O)[C@H]1CCCCCCC(=O)O`, the call was inactive.
`CC[C@H](C)n1cc(C)c2c(C(=O)NCc3c(C)cc(C)[nH]c3=O)cc(-c3ccc(N4CCNCC4)nc3)cc21`: the call was inactive.
On the same count and under the same terms, under `CC(C)c1onc(-c2c(Cl)cccc2Cl)c1COc1ccc(C=Cc2cccc(C(=O)O)c2)c(Cl)c1` stands “inactive”; under `N#CC(c1ccc(Cl)cc1)c1c(Cl)cc(-n2ncc(=O)[nH]c2=O)cc1Cl` (centres undefined), “inactive”.
Turning to `COc1cc(Nc2nc3ccccc3nc2NS(=O)(=O)c2ccc(NC(=O)c3ccc(C)c(OC)c3)cc2)cc(OC)c1`, the result was inactive.
As to `COc1cc(Cl)cn2c(-c3cccc(NC4CNC4)n3)cnc12`, the outcome was inactive.
Take `Cc1nc(C(=O)NCC(=O)O)c(O)c2ccc(Oc3ccccc3)cc12`: the compound was called inactive.
Turning to `O=S(=O)(O)c1ccc2cc(N=Nc3cc(S(=O)(=O)O)c4cccnc4c3O)ccc2c1`, the compound was classed as inactive.
